Holding throughout (conditions): concentration: 1 μM, replicates: in singlicate; n = 1
Assay [1] deals with CAMK1B.
Assay [2] deals with CAMK1D.
Assay [3] concerns CAMK1G.
For assay [4], the system named is CAMK1.
Assay [5] deals with CAMK2A.
Assay [6] relates to CAMK2B.
The subject of assay [7] is CAMK2D.
The subject of assay [8] is CAMK2G.
The subject of assay [9] is CAMK4.
In assay [10] the test system is CAMKK1.
Assay [11] relates to CAMKK2.
For assay [12], the system named is CASK.
Assay [13] concerns T1, CDC2L1.
T1 construct: gene CDK11B

Assay [14] deals with CDC2L2.
Assay [15] deals with T2, CDC2L5.
T2 construct: gene CDK13

In assay [16] the test system is T3, CDK11.
T3 construct: gene CDK19

Assay [17] concerns CDK2.
Assay [18] concerns CDK3.
For assay [19], the system named is CDK4-cyclinD1.
In assay [20] the test system is CDK4-cyclinD3.

Data on ten molecules can be found in article PMC5540273 (PLoS ONE, 2017).
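Further: KINOMEscan kinase panel screen.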

Turning to `Nc1ncnc2[nH]c(-c3ccccc3)nc12` [AH5015], the “%Inh” value in assay [1] is given as 29%; in assay [2], 13%; in assay [3], 0%; in assay [4], 0%; in assay [5], 0%; in [6], 0%. The “%Inh” value in assay [7] is listed as 0%; in assay [8], 0%; in assay [9], 0%; in [10], 0%; in [11], 0%; in [12], 15%. The “%Inh” value came out at 0% in [13]; 5% in assay [14]; 0% in assay [15]; 0% in assay [16]; 0% in assay [17]; 2% in assay [18]. Further, the “%Inh” value turned out to be 0% in assay [19] and 11% in assay [20].
On to `Fc1cc(Cl)ccc1Nc1ccnc2cc(-c3ccc(CN4CCCCC4)o3)ccc12` [GW560116], for which the “%Inh” value in assay [1] amounted to 0%; in [2], 8%; in assay [3] it was 0%; in assay [4], 3%; in assay [5] it was 0%; in assay [6], 0%. Further, the “%Inh” value in [7] is on record as 8%; in assay [8], 26%; in assay [9] it was 0%; in [10] it was 4%; in assay [11], 22%; in assay [12], 2%. In addition, the “%Inh” value in assay [13] came out at 0%; in assay [14], 20%; in assay [15] it was 0%; in assay [16], 0%; in [17], 0%; in [18], 5%. The figures for the “%Inh” value in assay [19] and in assay [20] were 4% and 0%, respectively.
`COc1cc2ncnc(Nc3ccc4nc(-c5ccccc5)[nH]c4c3)c2cc1OC.Cl` [GW282450]: the “%Inh” value is given as 0% in assay [1]; 20% in assay [2]; 0% in [3]; 29% in [4]; 0% in assay [5]; 0% in [6]. The “%Inh” value in assay [7] is on record as 1%; in assay [8] it was 24%; in [9], 0%; in assay [10], 11%; in assay [11] it was 13%; in [12] it was 25%. Also, the “%Inh” value in assay [13] is reported as 0%; in [14] it was 16%; in [15], 0%; in assay [16] it was 0%; in [17], 0%; in [18], 22%. Besides, the “%Inh” value in [19] and in [20] was 0% in each case.
With `O=S(=O)(c1ccc(-c2ccnc3[nH]ccc23)cc1)N1CCCC1` [GSK846226], the “%Inh” value in [1] was 30%; in assay [2], 31%; in [3], 33%; in [4], 39%; in assay [5], 47%; in assay [6], 12%. The “%Inh” value is 44% in assay [7]; 34% in assay [8]; 0% in [9]; 2% in assay [10]; 23% in assay [11]; 5% in assay [12]. The “%Inh” value in assay [13] came to 0%; in assay [14], 17%; in [15] it was 0%; in assay [16], 2%; in assay [17], 0%; in assay [18] it was 1%. The “%Inh” value in assay [19] and in assay [20] was 0% in each case.
On to `Cc1c(Cn2ccn3c(=O)cc(N4CCOCC4)nc23)cccc1C(F)(F)F` [GSK2289044], for which the “%Inh” value in assay [1] is reported as 0%; in assay [2], 7%; in assay [3], 13%; in assay [4], 0%; in assay [5], 83%; in [6] it was 79%. In addition, the “%Inh” value in assay [7] came to 18%; in [8], 32%; in assay [9], 5%; in [10], 9%; in assay [11], 18%; in [12] it was 14%. In addition, the “%Inh” value in [13] is 0%; in assay [14], 13%; in assay [15] it was 0%; in assay [16], 0%; in assay [17] it was 0%; in [18], 9%. Besides, the “%Inh” value in assay [19] and in [20] was 0% in each case.
On to `Cc1c(O)cccc1Nc1ccnc2ccc(C(F)(F)F)cc12.Cl` [GW466413], for which the “%Inh” value in assay [1] is 2%; in assay [2], 7%; in assay [3], 0%; in [4] it was 1%; in assay [5] it was 0%; in assay [6], 0%. In addition, the “%Inh” value was 0% in assay [7]; 0% in [8]; 0% in assay [9]; 12% in assay [10]; 3% in [11]; 0% in assay [12]. The “%Inh” value is reported as 0% in assay [13]; 0% in [14]; 0% in assay [15]; 17% in assay [16]; 0% in assay [17]; 0% in assay [18]. Also, the “%Inh” value in assay [19] and in assay [20] was 0% throughout.
Regarding `CC1=C(C(=O)Nc2cc3cn[nH]c3cc2F)C(c2ccc(C(F)(F)F)cc2)CC(=O)N1` (centres unmarked) [GSK429286], the “%Inh” value in assay [1] is on record as 8%; in [2], 7%; in [3] it was 0%; in assay [4], 0%; in assay [5], 0%; in assay [6], 0%. For the same molecule, the “%Inh” value amounted to 0% in assay [7]; 24% in assay [8]; 0% in assay [9]; 17% in assay [10]; 14% in assay [11]; 43% in assay [12]. Besides, the “%Inh” value worked out at 0% in assay [13]; 13% in [14]; 0% in [15]; 7% in assay [16]; 0% in [17]; 18% in assay [18]. For the same molecule, the “%Inh” value in assay [19] and in [20] was 0% throughout.
Take `Cc1cccc(-c2nc(Nc3cccc(C(N)=O)c3)c3ccccc3n2)n1` [GW876019]: the “%Inh” value in assay [1] was found to be 0%; in assay [2], 0%; in assay [3], 9%; in assay [4], 0%; in assay [5], 0%; in [6], 0%. Also, the “%Inh” value is 7% in assay [7]; 0% in assay [8]; 3% in assay [9]; 12% in assay [10]; 0% in assay [11]; 30% in [12]. Also, the “%Inh” value in assay [13] was 0%; in assay [14], 2%; in assay [15], 10%; in [16], 8%; in assay [17], 0%; in [18], 59%. For the same molecule, the “%Inh” value was 18% in assay [19] and 0% in assay [20].
As to `O=c1cc(N2CCOCC2)nc2n(Cc3cccc(Cl)c3Cl)ccn12` [GSK2286295], the “%Inh” value in assay [1] came out at 8%; in assay [2], 18%; in assay [3], 0%; in assay [4], 14%; in assay [5] it was 0%; in assay [6], 0%. The “%Inh” value was found to be 5% in assay [7]; 9% in assay [8]; 0% in assay [9]; 14% in assay [10]; 16% in [11]; 9% in assay [12]. The “%Inh” value in assay [13] is 13%; in [14] it was 16%; in assay [15] it was 0%; in assay [16], 23%; in [17] it was 0%; in [18] it was 0%. The “%Inh” value in assay [19] and in assay [20] was 0% in each case.
Consider `COC(=O)c1c(-c2ccccc2)c2cc(OC)ccc2c(=O)n1Cc1ccccc1`, for which the “%Inh” value in assay [1] worked out at 0%; in assay [2], 20%; in [3] it was 20%; in [4], 19%; in assay [5], 15%; in assay [6] it was 0%. Also, the “%Inh” value in assay [7] amounted to 13%; in assay [8], 18%; in assay [9], 0%; in assay [10], 16%; in [11], 17%; in assay [12], 0%. In addition, the “%Inh” value in [13] was 7%; in assay [14], 3%; in [15], 0%; in assay [16] it was 12%; in [17], 2%; in assay [18] it was 10%. Besides, the “%Inh” value in [19] and in assay [20] was 0% in each case.
